Results reported in PubChem BioAssay (EPA / NIEHS).
Calls of active or inactive are those of the source. How the source made its calls: active means hit-call score of the fitted dose curve at least 0.9, where 1 is the maximum; inactive means score below 0.9.

Experiments:
[1] = read-out: Interleukin-6 (IL6), IL6 (gene 3569); assay: BSK_CASM3C_IL6: BioMAP Diversity Plus: CASM3C Assay for Interleukin-6 (IL6) Biomarker Activity for (AID 2283040); conditions: primary human coronary artery smooth muscle cells; actives raise or lower the signal
[2] = read-out: Tissue plasminogen activator (tPA), PLAT (gene 5327); assay: BSK_BE3C_tPA: BioMAP Diversity Plus: BE3C Assay for Tissue plasminogen activator (tPA) Biomarker Activity (AID 2283041); conditions: primary human bronchial epithelial cells; actives raise or lower the signal
In short: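 Primary human bronchial epithelial cells in the BE3C system, exposed to compound for 24 h. tPA was quantified by ELISA; DMSO served as baseline, with gain or loss of signal fitted. Cytotoxicity checked in parallel cultures by SRB total-protein staining.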

[3] = read-out: Interleukin-8 (IL8), CXCL8 (gene 3576); assay: BSK_CASM3C_IL8: BioMAP Diversity Plus: CASM3C Assay for Interleukin-8 (IL8) Biomarker Activity (AID 2283042); conditions: primary human coronary artery smooth muscle cells; actives raise or lower the signal;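 further: IL-8 protein level quantified by ELISA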
[4] = read-out: Human Leukocyte Antigen - DR isotype (HLADR), HLA-DRA (gene 3122); assay: BSK_CASM3C_HLADR: BioMAP Diversity Plus: CASM3C Assay for Human Leukocyte Antigen - DR isotype (HLADR) Biomarker Activity (AID 2283043); conditions: primary human coronary artery smooth muscle cells; actives raise or lower the signal;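 further: cell-surface HLA-DR protein level quantified by ELISA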
[5] = read-out: Macrophage colony-stimulating factor (MCSF), CSF1 (gene 1435); assay: BSK_CASM3C_MCSF: BioMAP Diversity Plus: CASM3C Assay for Macrophage colony-stimulating factor (MCSF) Biomarker Activity (AID 2283044); conditions: primary human coronary artery smooth muscle cells; actives raise or lower the signal;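 further: M-CSF protein amount quantified by ELISA after 24 h exposure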
[6] = read-out: Low-density lipoprotein receptor (LDLR), LDLR (gene 3949); assay: BSK_CASM3C_LDLR: BioMAP Diversity Plus: CASM3C Assay for Low-density lipoprotein receptor (LDLR) Biomarker Activity (AID 2283045); conditions: primary human coronary artery smooth muscle cells; actives raise or lower the signal;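 further: LDLR protein level on the cell surface quantified by ELISA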
[7] = read-out: Monocyte Chemoattractant Protein-1 (MCP1), CCL2 (gene 6347); assay: BSK_CASM3C_MCP1: BioMAP Diversity Plus: CASM3C Assay for Monocyte Chemoattractant Protein-1 (MCP1) Biomarker Activity (AID 2283046); conditions: primary human coronary artery smooth muscle cells; actives raise or lower the signal;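 further: MCP-1 level quantified by ELISA 24 h after dosing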
[8] = BSK_CASM3C_Proliferation: Cell Proliferation Assessment in the BioMAP Diversity Plus: CASM3C Assay (AID 2283047); conditions: primary human coronary artery smooth muscle cells;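 further: sulforhodamine B total protein stain as relative cell number at 560 nm; sub-confluent cells exposed 48 h before staining; fitted both ways against DMSO so gain or loss of cell number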
[9] = read-out: Monokine induced gamma interferon (MIG), CXCL9 (gene 4283); assay: BSK_CASM3C_MIG: BioMAP Diversity Plus: CASM3C Assay for Monokine induced gamma interferon (MIG) Biomarker Activity (AID 2283048); conditions: primary human coronary artery smooth muscle cells; actives raise or lower the signal;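 further: MIG protein level measured by ELISA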
[10] = read-out: serum amyloid A (SAA), SAA1 (gene 6288); assay: BSK_CASM3C_SAA: BioMAP Diversity Plus: CASM3C Assay for serum amyloid A (SAA) Biomarker Activity (AID 2283049); conditions: primary human coronary artery smooth muscle cells; actives raise or lower the signal;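 further: SAA protein level quantified by ELISA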
[11] = BSK_CASM3C_SRB: Viability Assessment in the BioMAP Diversity Plus: CASM3C Assay (AID 2283050); conditions: primary human coronary artery smooth muscle cells
[12] = read-out: Thrombomodulin, THBD (gene 7056); assay: BSK_CASM3C_Thrombomodulin: BioMAP Diversity Plus: CASM3C Assay for Thrombomodulin Biomarker Activity (AID 2283051); conditions: primary human coronary artery smooth muscle cells; actives raise or lower the signal;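 further: thrombomodulin protein level measured by ELISA 24 h after dosing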
[13] = read-out: Tissue Factor, F3 (gene 2152); assay: BSK_CASM3C_TissueFactor: BioMAP Diversity Plus: CASM3C Assay for Tissue Factor Biomarker Activity (AID 2283052); conditions: primary human coronary artery smooth muscle cells; actives raise or lower the signal;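 further: cell surface tissue factor protein level read by ELISA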
[14] = read-out: Interferon-gamma inducible Protein 10 (IP10), CXCL10 (gene 3627); assay: BSK_hDFCGF_IP10: BioMAP Diversity Plus: hDFCGF Assay for Interferon-gamma inducible Protein 10 (IP10) Biomarker Activity (AID 2283053); conditions: primary human foreskin fibroblasts; actives raise or lower the signal
In short: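 Primary human foreskin fibroblasts exposed to chemicals for 24 h. IP-10 measured by ELISA; changes fitted bidirectionally against DMSO baseline.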

[15] = read-out: Urokinase-type plasminogen activator receptor (uPAR), PLAUR (gene 5329); assay: BSK_CASM3C_uPAR: BioMAP Diversity Plus: CASM3C Assay for Urokinase-type plasminogen activator receptor (uPAR) Biomarker Activity (AID 2283054); conditions: primary human coronary artery smooth muscle cells; actives raise or lower the signal;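 further: cell-surface uPAR protein level quantified by ELISA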
[16] = read-out: Vascular cell adhesion molecule 1 (VCAM1), VCAM1 (gene 7412); assay: BSK_CASM3C_VCAM1: BioMAP Diversity Plus: CASM3C Assay for Vascular cell adhesion molecule 1 (VCAM1) Biomarker Activity (AID 2283055); conditions: primary human coronary artery smooth muscle cells; actives raise or lower the signal;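 further: VCAM-1 protein level quantified by ELISA on the cells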
[17] = read-out: Collagen III, COL3A1 (gene 1281); assay: BSK_hDFCGF_CollagenIII: BioMAP Diversity Plus: hDFCGF Assay for Collagen III Biomarker Activity (AID 2283056); conditions: primary human foreskin fibroblasts; actives raise or lower the signal
In short: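 ELISA readout of Collagen III in human dermal (foreskin) fibroblasts, taken 24 h post-treatment. Gain or loss relative to DMSO vehicle fitted in both directions.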

[18] = read-out: Epidermal growth factor receptor (EGFR), EGFR (gene 1956); assay: BSK_hDFCGF_EGFR: BioMAP Diversity Plus: hDFCGF Assay for Epidermal growth factor receptor (EGFR) Biomarker Activity (AID 2283057); conditions: primary human foreskin fibroblasts; actives raise or lower the signal
In short: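 Primary human foreskin fibroblasts (hDFCGF system), sampled 24 h after dosing; EGFR quantified by ELISA. Bidirectional fit relative to DMSO baseline; SRB total-protein staining in parallel cultures for cytotoxicity.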

[19] = read-out: Interleukin-8 (IL8), CXCL8 (gene 3576); assay: BSK_hDFCGF_IL8: BioMAP Diversity Plus: hDFCGF Assay for Interleukin-8 (IL8) Biomarker Activity (AID 2283058); conditions: primary human foreskin fibroblasts; actives raise or lower the signal
In short: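 IL-8 levels read by ELISA at 24 hours after dosing human skin fibroblast cultures. Parallel SRB staining assessed overt cytotoxicity, and gain or loss of signal was fitted against DMSO control.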

[20] = BSK_hDFCGF_Proliferation: Cell Proliferation Assessment in the BioMAP Diversity Plus: hDFCGF Assay (AID 2283059); conditions: primary human foreskin fibroblasts;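 further: curves fitted for both rise and fall of signal versus DMSO baseline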
In short: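 Primary human foreskin fibroblasts, sub-confluent; […]; 10% TCA fix, 0.1% SRB stain, A560 total protein. Gain/loss fitted bidirectionally vs DMSO control.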

Measured: AC50

NCCO
active: [12] 937 nM
inactive: all other assays above

Cc1ccccc1Cl
inactive: all assays above

Cc1oc(-c2ccccc2)nc1CCOc1cccc2c1ccn2CCC(=O)O
active: [2] 20 µM
inactive: all other assays above

Nc1nc(N)c2nc(CNc3ccc(C(=O)N[C@@H](CCC(=O)O)C(=O)O)cc3)cnc2n1
inactive: all assays above

COC(=O)c1ccc(O)cc1
not listed: [1]
inactive: all other assays above

CCCc1cc(=O)[nH]c(=S)[nH]1
inactive: all assays above

CC(=O)OC/C=C(\C)CCC=C(C)C
active: [20] 0.597 µM
inactive: all other assays above

CN1CCN(Cc2cc(-c3ccc4[nH]c(=O)oc4c3)co2)[C@@H](c2ccc(F)cc2)C1
active: [2] 3.27 µM | [7] 0.736 µM | [8] 12.3 µM | [20] 17.6 µM
inactive: all other assays above

NS(=O)(=O)c1cc2c(cc1Cl)NCNS2(=O)=O
inactive: all assays above

CN[C@H]1CC[C@@H](c2ccc(Cl)c(Cl)c2)c2ccc(S(N)(=O)=O)cc21
active: [1] 33.1 µM | [2] 13 µM | [3] 35.3 µM | [4] 32.5 µM | [5] 28.2 µM | [6] 34.8 µM | [7] 30.4 µM | [8] 14.7 µM | [9] 31.2 µM | [10] 36 µM | [11] 31.3 µM | [13] 9.57 µM | [14] 26 µM | [15] 27.3 µM | [16] 31.4 µM | [17] 20 µM | [18] 32.7 µM | [19] 34.1 µM | [20] 10.3 µM
inactive: [12]

CCCCC(CC)COC(=O)CC(C(=O)OCC(CC)CCCC)S(=O)(=O)O (configuration not stated)
active: [2] 11.6 µM | [14] 7.42 µM | [17] 8.52 µM | [19] 12.9 µM | [20] 10 µM
not listed: [18]
inactive: all other assays above

Cc1ccc(C(C)C)c(O)c1
not listed: [10]
inactive: all other assays above
